PubChem BioAssay AID1159580 (chemical genetic matrix, 2015)
Hit rate of the full screen: of about 5,500 compounds, about 2,000 (36%) were called active. Roughly 18% stayed inconclusive and do not appear here. No stated cut-off is given here; in the data, active means normalized growth mostly below about 0.91 (no sharp cut-off); inconclusive means no clear call, values can overlap the other calls; inactive means mostly above about 0.92. The list shows a part of the results.

Assay: chemical genetic growth profiling, strain panel (AID 1159580);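 further: tested at 20 µM; growth read once vehicle control cultures reached saturation at 30 °C; 1 = growth at the plate median or of vehicle wells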
Conditions: S. cerevisiae deletion strains, growth OD
[1] = locus YAL021C, strain ccr4, stronger effect = lower value
[2] = locus YAL026C, strain drs2, stronger effect = lower value
[3] = locus YAL030W, strain snc1, stronger effect = lower value
[4] = locus YBL061C, strain skt5, stronger effect = lower value
[5] = locus YBR009C, strain hhf1, stronger effect = lower value
[6] = locus YBR023C, strain chs3, stronger effect = lower value
[7] = locus YBR171W, strain sec66, stronger effect = lower value
[8] = locus YBR231C, strain swc5, stronger effect = lower value
[9] = locus YBR279W, strain paf1, stronger effect = lower value
[10] = locus YCL011C, strain gbp2, stronger effect = lower value
[11] = locus YCL016C, strain dcc1, stronger effect = lower value
[12] = locus YCL061C, strain MRC1, stronger effect = lower value
[13] = locus YCL069W, strain vba3, stronger effect = lower value
[14] = locus YCR088W, strain abp1, stronger effect = lower value
[15] = locus YDL005C, strain med2, stronger effect = lower value
[16] = locus YDL040C, strain nat1, stronger effect = lower value
[17] = locus YDR001C, strain nth1, stronger effect = lower value
[18] = locus YDR069C, strain doa4, stronger effect = lower value
[19] = locus YDR137W, strain rgp1, stronger effect = lower value
[20] = locus YDR159W, strain sac3, stronger effect = lower value
[21] = locus YDR297W, strain sur2, stronger effect = lower value
[22] = locus YDR334W, strain swr1, stronger effect = lower value
[23] = locus YDR335W, strain msn5, stronger effect = lower value
[24] = locus YDR392W, strain spt3, stronger effect = lower value
[25] = locus YEL003W, strain gim4, stronger effect = lower value
[26] = locus YEL037C, strain rad23, stronger effect = lower value
[27] = locus YEL061C, strain CIN8 (second series), stronger effect = lower value
[28] = locus YER015W, strain faa2, stronger effect = lower value
[29] = locus YER016W, strain bim1, stronger effect = lower value
[30] = locus YER111C, strain swi4, stronger effect = lower value
[31] = locus YER155C, strain BEM2 (second series), stronger effect = lower value
[32] = locus YFR010W, strain ubp6, stronger effect = lower value
[33] = locus YGL167C, strain pmr1, stronger effect = lower value
[34] = locus YGL173C, strain kem1, stronger effect = lower value
[35] = locus YGL227W, strain vid30, stronger effect = lower value
[36] = locus YGL240W, strain doc1, stronger effect = lower value
[37] = locus YGL253W, strain hxk2, stronger effect = lower value
[38] = locus YHR013C, strain ard1, stronger effect = lower value
[39] = locus YHR027C, strain rpn1, stronger effect = lower value
[40] = locus YHR030C, strain SLT2, stronger effect = lower value
[41] = locus YHR079C, strain IRE1, stronger effect = lower value
[42] = locus YHR142W, strain chs7, stronger effect = lower value
[43] = locus YJL092W, strain hpr5, stronger effect = lower value
[44] = locus YJL095W, strain BCK1 (second series), stronger effect = lower value
[45] = locus YJL095W, strain BCK1, stronger effect = lower value
[46] = locus YJL115W, strain asf1, stronger effect = lower value
[47] = locus YJL129C, strain trk1, stronger effect = lower value
[48] = locus YJL154C, strain vps35, stronger effect = lower value
[49] = locus YJL164C, strain tpk1, stronger effect = lower value
[50] = locus YJL166W, strain qcr8, stronger effect = lower value
[51] = locus YJL187C, strain SWE1, stronger effect = lower value
[52] = locus YJR066W, strain TOR1, stronger effect = lower value
[53] = locus YKL160W, strain elf1, stronger effect = lower value
[54] = locus YKR026C, strain gcn3, stronger effect = lower value
[55] = locus YKR091W, strain srl3, stronger effect = lower value
[56] = locus YLL001W, strain dnm1, stronger effect = lower value
[57] = locus YLL026W, stronger effect = lower value
[58] = locus YLL041C, strain sdh2, stronger effect = lower value
[59] = locus YLR027C, strain aat2, stronger effect = lower value
[60] = locus YLR113W, strain HOG1, stronger effect = lower value
[61] = locus YLR221C, strain rsa3, stronger effect = lower value
[62] = locus YLR258W, strain gsy2, stronger effect = lower value
[63] = locus YLR262C, strain YPT6 (second series), stronger effect = lower value
[64] = locus YLR320W, strain mms22, stronger effect = lower value
[65] = locus YLR342W, strain FKS1, stronger effect = lower value
[66] = locus YLR357W, strain rsc2, stronger effect = lower value
[67] = locus YLR370C, strain arc18, stronger effect = lower value
[68] = locus YLR384C, strain iki3, stronger effect = lower value
[69] = locus YML120C, strain ndi1, stronger effect = lower value
[70] = locus YMR058W, strain fet3, stronger effect = lower value
[71] = locus YMR125W, strain sto1, stronger effect = lower value
[72] = locus YMR129W, stronger effect = lower value
[73] = locus YMR205C, strain PFK2, stronger effect = lower value
[74] = locus YMR231W, strain pep5, stronger effect = lower value
[75] = locus YNL071W, strain lat1, stronger effect = lower value
[76] = locus YNL183C, strain NPR1, stronger effect = lower value
[77] = locus YNL209W, strain ssb2, stronger effect = lower value
[78] = locus YNL248C, strain rpa49, stronger effect = lower value
[79] = locus YNL322C, strain KRE1 (second series), stronger effect = lower value
[80] = locus YNR049C, strain mso1, stronger effect = lower value
[81] = locus YOR001W, strain rrp6, stronger effect = lower value
[82] = locus YOR070C, strain gyp1, stronger effect = lower value
[83] = locus YOR080W, strain dia2, stronger effect = lower value
[84] = locus YOR083W, strain WHI5, stronger effect = lower value
[85] = locus YOR106W, strain vam3, stronger effect = lower value
[86] = locus YOR231W, strain MKK1, stronger effect = lower value
[87] = locus YOR265W, strain rbl2, stronger effect = lower value
[88] = locus YOR270C, strain vph1, stronger effect = lower value
[89] = locus YOR290C, strain snf2, stronger effect = lower value
[90] = locus YPL051W, strain arl3, stronger effect = lower value
[91] = locus YPL078C, strain atp4, stronger effect = lower value
[92] = locus YPL106C, strain sse1, stronger effect = lower value
[93] = locus YPL240C, strain hsp82, stronger effect = lower value
[94] = locus YPL256C, strain CLN2, stronger effect = lower value

Measured: normalized growth

O=C(/C=C/c1ccc(O)cc1)c1ccccc1O
active: [1] 0.762 | [2] 0.359 | [3] 0.359 | [4] 0.366 | [5] 0.25 | [6] 0.452 | [7] 0.774 | [8] 0.382 | [9] 0.423 | [10] 0.366 | [11] 0.446 | [12] 0.484 | [13] 0.256 | [14] 0.639 | [15] 0.759 | [16] 0.683 | [17] 0.552 | [18] 0.859 | [19] 0.255 | [20] 0.305 | locus YDR195W, strain ref2 1.15 [resistant] | [21] 0.554 | [22] 0.301 | [23] 0.382 | [24] 0.103 | [25] 0.236 | [26] 0.667 | [27] 0.175 | [28] 0.469 | [29] 0.478 | [30] 0.126 | [31] 0.128 | [32] 0.768 | [33] 0.703 | [34] 0.585 | [35] 0.169 | [36] 0.453 | [37] 0.2 | [38] 0.441 | [39] 0.624 | [40] 0.0955 | [41] 0.119 | [42] 0.14 | [43] 0.586 | [44] 0.202 | [45] 0.105 | [46] 0.684 | [47] 0.463 | [48] 0.582 | [49] 0.275 | [50] 0.228 | [51] 0.355 | [52] 0.0115 | [53] 0.229 | [54] 0.759 | [55] 0.71 | [56] 0.488 | [57] 0.325 | [58] 0.499 | [59] 0.271 | [60] 0.125 | [61] 0.229 | [62] 0.426 | [63] 0.301 | [64] 0.145 | [65] 0.315 | [66] 0.726 | [67] 0.713 | [68] 0.761 | [69] 0.246 | [70] 0.383 | [71] 0.171 | [72] 0.656 | [73] 0.248 | [74] 0.529 | [75] 0.0982 | [76] 0.00476 | [77] 0.652 | [78] 0.379 | [79] 0.506 | [80] 0.569 | [81] 0.385 | [82] 0.331 | [83] 0.766 | [84] 0.366 | [85] 0.321 | [86] 0.102 | [87] 0.584 | [88] 0.285 | [89] 0.214 | [90] 0.325 | [91] 0.256 | [92] 0.609 | [93] 0.325 | [94] 0.103

O=C(/C=C/c1ccccc1)c1ccc(O)cc1O
active: [1] 0.0748 | [2] 0.0615 | [3] 0.0587 | [4] 0.066 | [5] 0.0651 | [6] 0.0637 | [7] 0.0801 | [8] 0.062 | [9] 0.0608 | [10] 0.0582 | [11] 0.0631 | [12] 0.0667 | [13] 0.0608 | [14] 0.0623 | [15] 0.0755 | [16] 0.0609 | [17] 0.0596 | [18] 0.0834 | [19] 0.0879 | [20] 0.0941 | locus YDR195W, strain ref2 0.114 | [21] 0.0595 | [22] 0.0664 | [23] 0.0605 | [24] 0.0975 | [25] 0.0559 | [26] 0.059 | [27] 0.0607 | [28] 0.0634 | [29] 0.0613 | [30] 0.0739 | [31] 0.0936 | [32] 0.0802 | [33] 0.0759 | [34] 0.0714 | [35] 0.0642 | [36] 0.0905 | [37] 0.054 | [38] 0.122 | [39] 0.0687 | [40] 0.101 | [41] 0.113 | [42] 0.0687 | [43] 0.0609 | [44] 0.0568 | [45] 0.131 | [46] 0.0751 | [47] 0.0857 | [48] 0.0627 | [49] 0.0619 | [50] 0.0694 | [51] 0.0592 | [52] 0.000815 | [53] 0.0634 | [54] 0.0638 | [55] 0.0604 | [56] 0.059 | [57] 0.0586 | [58] 0.063 | [59] 0.0578 | [60] 0.216 | [61] 0.0573 | [62] 0.0645 | [63] 0.0856 | [64] 0.0956 | [65] 0.064 | [66] 0.137 | [67] 0.0633 | [68] 0.0625 | [69] 0.0602 | [70] 0.0605 | [71] 0.0837 | [72] 0.061 | [73] 0.0908 | [74] 0.0723 | [75] 0.0616 | [76] 0.000882 | [77] 0.0674 | [78] 0.0717 | [79] 0.0685 | [80] 0.0592 | [81] 0.0669 | [82] 0.0587 | [83] 0.0676 | [84] 0.0633 | [85] 0.0654 | [86] 0.108 | [87] 0.0582 | [88] 0.0904 | [89] 0.0728 | [90] 0.0614 | [91] 0.0665 | [92] 0.102 | [93] 0.058 | [94] 0.118
